FPRL1 binder: binds the human formylpeptide receptor-like-1 FPRL1; P25090; FPRL1-expressing cells, fluorescent ligand binding inhibition, flow cytometry; inhibition, % (concentration not given with the values); hit rate 0.3% among 24,000; AID 441
FPR ligand: ligands of human FPR, also counter-screen for FPRL1 ligands; P21462; hit rate 0.74% among 24,000; FPR-expressing cells, fluorescent ligand binding, flow cytometry; inhibition, % (no concentration beside the values)
Target sequence (P21462 whole entry, looked up): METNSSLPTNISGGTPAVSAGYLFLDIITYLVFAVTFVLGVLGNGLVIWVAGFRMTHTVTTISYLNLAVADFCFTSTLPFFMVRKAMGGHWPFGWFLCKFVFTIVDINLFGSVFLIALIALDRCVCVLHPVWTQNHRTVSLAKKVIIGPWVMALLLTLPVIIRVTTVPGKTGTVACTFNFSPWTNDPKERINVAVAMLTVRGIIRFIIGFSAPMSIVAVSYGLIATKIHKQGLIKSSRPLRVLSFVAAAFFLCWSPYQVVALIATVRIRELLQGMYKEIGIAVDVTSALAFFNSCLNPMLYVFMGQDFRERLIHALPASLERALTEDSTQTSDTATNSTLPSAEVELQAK
Prostate diff: promotes differentiation of LNCaP prostate cells. side scatter shift, % at 10 µM. hit rate 0.56% among 24,000. AID 795. flow cytometry side scatter, 4 d;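 active = side scatter shift above 30%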;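 note: androgen-responsive LNCaP prostate cancer cells in charcoal-stripped serum medium; higher shift means more granular cells and more differentiation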
Large screens that a line does not name were inactive. Most compounds without a hit are left out; they make up all but 1.7% or so of the library. Cut-off read from the data, not from the text of the source, unless noted: active = inhibition above about 30%; inconclusive = no clear call, values can overlap the other calls; inactive = below that.

O=C(O)Cc1cc(I)c(Oc2ccc(O)c(I)c2)c(I)c1	none
COc1ccc(NC(=O)Cn2c(=O)sc3ccccc32)c(OC)c1	none
Cc1oc(-c2ccc(Cl)cc2)cc1-c1nn2c(-c3ccoc3C)nnc2s1	none
COc1ccc(-c2c(C)oc3c(CN4CCN(CCO)CC4)c(O)ccc3c2=O)cc1OC	FPR ligand 30.9 (no result: Prostate diff)
COc1ccccc1-c1c(C)oc2c(CN3CCN(CCO)CC3)c(O)ccc2c1=O	none (no result: Prostate diff)
COc1ccc2c(c1)CCc1c(C(=O)Nc3cc(C)n(Cc4ccc(Cl)cc4)n3)noc1-2	Prostate diff 62.0
Cc1cc(C)nc(N2CCC(C(=O)NCc3cccc(C(F)(F)F)c3)CC2)n1	none
Cc1oc2cc(O)cc(O)c2c(=O)c1-c1ccc2c(c1)OCCCO2	FPR ligand 31.4 (no result: Prostate diff)
N#CC1=C(SCC(=O)NC23CC4CC(CC(C4)C2)C3)NC(=O)C(C#N)C12CCCCC2 (stereo unspecified)	none
N[C@@H](Cc1ccc(O)c(I)c1)C(=O)O	FPR ligand 51.4
O=C(c1cccc2ccccc12)N1CCC(N2CCN(c3ccccc3)CC2)CC1	none
CN1CCCN(C(=O)c2cc(=O)[nH]c3ccccc23)c2nc3ccccc3nc21	none
O=C(Nc1ccncc1)C1CCCN(S(=O)(=O)c2cccc3cccnc23)C1 (stereo unspecified)	none
COC(=O)c1ccccc1NC(=O)CN1CCC(n2nnc3cc(F)ccc32)CC1	Prostate diff 30.0
C=CCN1C(=O)/C(=C2\SC(N3CCOCC3)=NC2=O)c2cc(Br)ccc21	none
CCOC(=O)c1cn2c3c(c(F)c(F)c(F)c3c1=O)SC(N1CCCC1)=N2	FPRL1 binder inconclusive, FPR ligand inconclusive
Cn1c(=O)c2c(nc(SCC(=O)NC3CCCCC3)n2C)n(C)c1=O	none
Clc1ccc(C2CC(c3cccs3)n3ncnc3N2)c(Cl)c1 (stereo unspecified)	none
CCN(CC)CCn1c(=N)n(CCO)c2ccccc21	none
CCOC(=O)c1oc2cc(O)c(CC)cc2c(=O)c1-c1ccc2c(c1)OCCO2	none
CCOC(=O)N1CCN(C(=O)c2cc3cc(Br)ccc3oc2=O)CC1	none
CCCNS(=O)(=O)c1ccc(OCC(=O)NCc2ccc3c(c2)OCO3)cc1	none
Cc1ccc(C(=O)N2CCCC(c3nc4c(nnn4Cc4ccccc4)c(=O)[nH]3)C2)cc1 (stereo unspecified)	none
COc1cccc(OC)c1/C(O)=C(\C#N)c1nc2ccccc2[nH]1	FPR ligand 32.5
CCN1CCN(c2cc(C)c3cc(NC(=O)c4ccncc4)ccc3n2)CC1	none
C/C(=C1/SC(N2CCCC2)=NC1=O)c1ccc(Br)cc1	FPR ligand 42.3
COc1ccc2c(c1)CCc1c(C(=O)Nc3ccn(Cc4ccc(C)cc4)n3)noc1-2	none
CN(C)c1ccc(-c2nn3c(-c4ccc(Cl)cc4Cl)nnc3s2)cc1	Prostate diff 39.0
CCCCC1C(=O)N(c2ccccc2)N(c2ccccc2)C1=O	FPR ligand 50.2
COc1nc(N2CCCC2)nc(-n2cc(-c3ccccc3)nn2)n1	none
O=C(CCCn1c(=S)[nH]c2ccc(Br)cc2c1=O)N1CCN(c2ccccn2)CC1	none
Cc1cccc(C(=O)N2CCC(n3nnc4cc(F)ccc43)CC2)c1	none
CCOC(=O)c1sc2ncnc(N3CCN(c4ccc(OC)cc4)CC3)c2c1C	Prostate diff 35.0
CC(C)(C)OC(=O)N1CCN(c2ccc(NC(=O)c3cc4ccccc4oc3=O)cc2)CC1	none
CC(C)(C)/C(O)=C(/C#N)c1nc2ccccc2[nH]1	none
CCOC(=O)c1cc2c(=O)n3cccc(C)c3nc2n(CCc2ccccc2)c1=N	none
CC(C)(C)NC(=O)C1CCCN(S(=O)(=O)c2cccc3cccnc23)C1 (stereo unspecified)	FPR ligand 34.8
O=C(O)CC1NC(=O)N(c2ccccc2)C1=O (stereo unspecified)	none
N=c1n(CCO)c2ccccc2n1CCOc1ccc(Cl)cc1Cl	Prostate diff 39.0
CN1CCN(c2cc3c(c4c2[nH]c2ccccc24)C(=O)CC(C)(C)C3)CC1	Prostate diff 63.0
CCOC(=O)c1oc2ccccc2c1NC(=O)c1cccc(OC)c1OC	none
CCCCOc1ccc(OCCCC)c2c1NC1(N2)C(=O)N(C(C)=O)c2ccccc21	none
COc1ccc(N2CCN(CCNC(=O)CCS(=O)(=O)c3cccc4nsnc34)CC2)cc1	none
Cc1ccccc1-c1c(C)oc2cc(O)ccc2c1=O	none (no result: Prostate diff)
O=C(CNS(=O)(=O)c1ccc(Br)s1)NCC1COc2ccccc2O1 (stereo unspecified)	none
COc1ccccc1CNC(=O)N[C@@H](Cc1ccccc1)C(=O)O	none
Cc1cc(C)nc(N2CCC(C(=O)Nc3ccc(Oc4ccccc4)cc3)CC2)n1	Prostate diff 33.0
CCOc1cccc(C2c3c(oc4cc(C)c(C)cc4c3=O)C(=O)N2CCCN(C)C)c1 (stereo unspecified)	none
CCN(CC)c1ncnc2sc(C(=O)N3CCN(c4ccc(OC)cc4)CC3)c(C)c12	none
CCCc1c(OCCCCc2nn[nH]n2)ccc(C(C)=O)c1O	none
